# Measured values published in the supplement of paper PMC10849652.
# The full data set covers some 7,900 targets. This sample favours those with a hit. About 0.6% of all pairs of compound and target were hits. Values without a mark were called inactive.
# Assays:
# Experiment in all cases: log2 fold change, soluble protein after heating vs DMSO (PISA); higher = thermal stabilisation; K562 cells, 10 uM, 30 min; active = over 0.2 and 3.5 SD of the protein, either way, in both replicates (recomputed)
# IRAK-1-4 Inhibitor I = compound: C1COCCN1CCN2C3=CC=CC=C3N=C2NC(=O)C4=CC(=CC=C4)[N+](=O)[O-] [IRAK-1-4 Inhibitor I]
# How it was run: (§1)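 Thermal stability values are relative to control samples and come from duplicates. They are expressed as log2 fold changes. For measurement, K562 cells (2×10^6 cells/mL) received 10 μM compound for 30 min, and aliquots were heated for 3 min over 48°C-58°C, pooled, and extracted at 4°C in PBS with 0.5% NP-40. Soluble protein, the supernatant after 21,000xg for 90 min, was quantified by TMTpro 16plex LC-MS/MS with equalised channel sums.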
# ibrutinib = compound: C=CC(=O)N1CCC[C@@H](n2nc(-c3ccc(Oc4ccccc4)cc3)c3c(N)ncnc32)C1 [ibrutinib]
# How it was run: as §1
# [1] = compound: CC(=O)c1cnc2ccc(-c3cc(Cl)c(O)c(Cl)c3)nc2c1N[C@H]1CC[C@H](CN(C)C)CC1
# How it was run: as §1
# ralimetinib = compound: CC(C)(C)Cn1c(N)nc2ccc(-c3[nH]c(C(C)(C)C)nc3-c3ccc(F)cc3)nc21 [ralimetinib]
# How it was run: as §1
# [2] = compound: CC(C)(O)CC(=O)NCCn1ccc2ncnc(Nc3ccc(Oc4cccc(C(F)(F)F)c4)c(Cl)c3)c21
# How it was run: as §1
# [3] = compound: CC(C)C1=C2N=C(C=C(N2N=C1)NCC3=CC=CC=C3)NCCCCCCN
# How it was run: as §1
# [4] = compound: CC(C)C[C@@H](C=O)NC(=O)[C@H](CC(C)C)NC(=O)[C@H](CC(C)C)NC(=O)OCc1ccccc1
# How it was run: as §1
# pinometostat = compound: CC(C)N(C[C@H]1O[C@@H](n2cnc3c(N)ncnc32)[C@H](O)[C@@H]1O)[C@H]1C[C@@H](CCc2nc3cc(C(C)(C)C)ccc3[nH]2)C1 [pinometostat]
# How it was run: as §1
# [5] = compound: CC1=C(C(CC(=O)N1)C2=CC=C(C=C2)C(F)(F)F)C(=O)NC3=C(C=C4C(=C3)C=NN4)F
# How it was run: as §1
# [6] = compound: CC1=C(C2=C(C=C1)C(=O)C3=CC=CC=C3N2CCCN)C
# How it was run: as §1
# Sequence of UniProt P15531 (P15531 whole entry, looked up): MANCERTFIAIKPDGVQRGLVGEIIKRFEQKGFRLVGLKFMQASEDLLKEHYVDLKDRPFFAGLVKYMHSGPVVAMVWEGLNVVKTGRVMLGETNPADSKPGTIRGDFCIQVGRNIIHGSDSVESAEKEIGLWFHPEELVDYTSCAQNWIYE
# Sequence of UniProt P15559 (P15559 whole entry, looked up): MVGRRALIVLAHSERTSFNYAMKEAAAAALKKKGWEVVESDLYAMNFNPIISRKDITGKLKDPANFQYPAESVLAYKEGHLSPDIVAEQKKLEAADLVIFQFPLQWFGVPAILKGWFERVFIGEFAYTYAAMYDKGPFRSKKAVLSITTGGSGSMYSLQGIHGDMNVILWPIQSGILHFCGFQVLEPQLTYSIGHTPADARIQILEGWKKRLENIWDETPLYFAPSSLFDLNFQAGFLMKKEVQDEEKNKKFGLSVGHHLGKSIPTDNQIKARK
# Sequence of UniProt Q14149 (Q14149 whole entry, looked up): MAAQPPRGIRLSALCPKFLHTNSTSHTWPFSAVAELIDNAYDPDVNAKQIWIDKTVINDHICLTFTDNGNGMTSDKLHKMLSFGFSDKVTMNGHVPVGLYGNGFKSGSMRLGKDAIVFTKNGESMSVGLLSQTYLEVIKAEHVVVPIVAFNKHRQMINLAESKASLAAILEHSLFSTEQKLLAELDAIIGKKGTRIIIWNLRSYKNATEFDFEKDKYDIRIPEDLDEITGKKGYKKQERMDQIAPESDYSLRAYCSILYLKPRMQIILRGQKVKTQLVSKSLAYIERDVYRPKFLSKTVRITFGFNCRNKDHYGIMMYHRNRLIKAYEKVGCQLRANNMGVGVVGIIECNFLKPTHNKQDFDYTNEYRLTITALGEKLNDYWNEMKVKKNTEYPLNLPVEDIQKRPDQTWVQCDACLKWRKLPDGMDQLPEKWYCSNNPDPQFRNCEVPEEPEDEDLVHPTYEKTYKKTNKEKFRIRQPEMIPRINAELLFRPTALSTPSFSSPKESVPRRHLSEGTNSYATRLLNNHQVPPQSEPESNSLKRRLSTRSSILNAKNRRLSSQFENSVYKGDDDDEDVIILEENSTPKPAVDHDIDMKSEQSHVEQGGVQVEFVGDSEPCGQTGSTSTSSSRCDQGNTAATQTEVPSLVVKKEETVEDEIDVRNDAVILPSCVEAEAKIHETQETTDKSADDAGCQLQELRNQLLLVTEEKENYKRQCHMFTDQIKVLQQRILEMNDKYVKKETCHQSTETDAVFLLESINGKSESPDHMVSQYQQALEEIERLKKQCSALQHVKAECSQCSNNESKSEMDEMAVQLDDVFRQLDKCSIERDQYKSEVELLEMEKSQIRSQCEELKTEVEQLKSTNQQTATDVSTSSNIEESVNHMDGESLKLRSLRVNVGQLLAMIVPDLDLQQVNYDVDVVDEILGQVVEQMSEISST
# Sequence of UniProt P57740 (P57740 whole entry, looked up): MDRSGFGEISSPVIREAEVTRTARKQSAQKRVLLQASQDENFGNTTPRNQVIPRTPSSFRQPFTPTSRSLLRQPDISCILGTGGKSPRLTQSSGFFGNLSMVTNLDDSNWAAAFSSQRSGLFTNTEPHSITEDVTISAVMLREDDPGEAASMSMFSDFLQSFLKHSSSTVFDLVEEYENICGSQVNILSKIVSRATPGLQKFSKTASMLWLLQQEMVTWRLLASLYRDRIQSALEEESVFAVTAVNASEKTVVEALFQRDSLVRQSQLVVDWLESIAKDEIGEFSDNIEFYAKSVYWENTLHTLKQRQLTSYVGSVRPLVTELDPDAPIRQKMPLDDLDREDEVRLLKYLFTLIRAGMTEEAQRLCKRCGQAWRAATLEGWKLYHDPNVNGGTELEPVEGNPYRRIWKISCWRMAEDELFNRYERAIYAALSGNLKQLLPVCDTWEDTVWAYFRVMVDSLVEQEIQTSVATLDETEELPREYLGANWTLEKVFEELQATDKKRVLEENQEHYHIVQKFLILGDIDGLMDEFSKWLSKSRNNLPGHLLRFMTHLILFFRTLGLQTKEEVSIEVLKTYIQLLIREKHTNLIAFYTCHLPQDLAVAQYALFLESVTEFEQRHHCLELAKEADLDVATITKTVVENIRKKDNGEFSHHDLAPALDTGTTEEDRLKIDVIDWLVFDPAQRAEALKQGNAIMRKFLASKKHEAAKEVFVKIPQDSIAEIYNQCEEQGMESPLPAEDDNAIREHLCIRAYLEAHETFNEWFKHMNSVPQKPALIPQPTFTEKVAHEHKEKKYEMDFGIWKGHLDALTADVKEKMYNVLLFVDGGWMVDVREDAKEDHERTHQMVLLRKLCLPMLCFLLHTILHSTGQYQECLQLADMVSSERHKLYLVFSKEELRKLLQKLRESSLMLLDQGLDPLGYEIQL
# Sequence of UniProt Q9UH92 (Q9UH92 whole entry, looked up): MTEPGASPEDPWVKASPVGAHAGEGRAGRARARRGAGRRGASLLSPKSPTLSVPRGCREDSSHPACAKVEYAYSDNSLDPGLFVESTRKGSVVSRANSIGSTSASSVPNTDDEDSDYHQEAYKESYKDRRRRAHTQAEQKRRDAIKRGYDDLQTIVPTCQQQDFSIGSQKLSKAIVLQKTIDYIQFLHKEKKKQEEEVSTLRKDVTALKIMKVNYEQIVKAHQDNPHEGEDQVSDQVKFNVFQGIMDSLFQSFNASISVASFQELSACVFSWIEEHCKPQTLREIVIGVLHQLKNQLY
# Sequence of UniProt Q8NCE2 (Q8NCE2 whole entry, looked up): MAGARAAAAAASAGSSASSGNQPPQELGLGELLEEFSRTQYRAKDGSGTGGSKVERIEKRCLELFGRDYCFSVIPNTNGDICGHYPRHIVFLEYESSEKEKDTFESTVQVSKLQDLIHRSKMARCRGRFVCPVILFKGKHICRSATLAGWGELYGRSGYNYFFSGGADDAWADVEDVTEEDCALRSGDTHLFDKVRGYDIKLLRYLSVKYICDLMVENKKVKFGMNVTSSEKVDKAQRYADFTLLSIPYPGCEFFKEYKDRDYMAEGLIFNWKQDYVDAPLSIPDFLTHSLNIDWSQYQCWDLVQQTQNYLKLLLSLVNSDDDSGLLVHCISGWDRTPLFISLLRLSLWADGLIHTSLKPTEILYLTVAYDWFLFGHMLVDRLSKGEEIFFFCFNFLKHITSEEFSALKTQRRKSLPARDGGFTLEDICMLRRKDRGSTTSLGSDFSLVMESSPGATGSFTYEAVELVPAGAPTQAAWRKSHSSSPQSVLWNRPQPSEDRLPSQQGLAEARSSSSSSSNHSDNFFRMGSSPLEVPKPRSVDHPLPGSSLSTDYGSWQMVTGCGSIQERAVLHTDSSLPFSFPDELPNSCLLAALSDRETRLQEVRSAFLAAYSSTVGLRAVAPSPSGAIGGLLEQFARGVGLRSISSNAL
# Sequence of UniProt Q7Z3U7 (Q7Z3U7 whole entry, looked up): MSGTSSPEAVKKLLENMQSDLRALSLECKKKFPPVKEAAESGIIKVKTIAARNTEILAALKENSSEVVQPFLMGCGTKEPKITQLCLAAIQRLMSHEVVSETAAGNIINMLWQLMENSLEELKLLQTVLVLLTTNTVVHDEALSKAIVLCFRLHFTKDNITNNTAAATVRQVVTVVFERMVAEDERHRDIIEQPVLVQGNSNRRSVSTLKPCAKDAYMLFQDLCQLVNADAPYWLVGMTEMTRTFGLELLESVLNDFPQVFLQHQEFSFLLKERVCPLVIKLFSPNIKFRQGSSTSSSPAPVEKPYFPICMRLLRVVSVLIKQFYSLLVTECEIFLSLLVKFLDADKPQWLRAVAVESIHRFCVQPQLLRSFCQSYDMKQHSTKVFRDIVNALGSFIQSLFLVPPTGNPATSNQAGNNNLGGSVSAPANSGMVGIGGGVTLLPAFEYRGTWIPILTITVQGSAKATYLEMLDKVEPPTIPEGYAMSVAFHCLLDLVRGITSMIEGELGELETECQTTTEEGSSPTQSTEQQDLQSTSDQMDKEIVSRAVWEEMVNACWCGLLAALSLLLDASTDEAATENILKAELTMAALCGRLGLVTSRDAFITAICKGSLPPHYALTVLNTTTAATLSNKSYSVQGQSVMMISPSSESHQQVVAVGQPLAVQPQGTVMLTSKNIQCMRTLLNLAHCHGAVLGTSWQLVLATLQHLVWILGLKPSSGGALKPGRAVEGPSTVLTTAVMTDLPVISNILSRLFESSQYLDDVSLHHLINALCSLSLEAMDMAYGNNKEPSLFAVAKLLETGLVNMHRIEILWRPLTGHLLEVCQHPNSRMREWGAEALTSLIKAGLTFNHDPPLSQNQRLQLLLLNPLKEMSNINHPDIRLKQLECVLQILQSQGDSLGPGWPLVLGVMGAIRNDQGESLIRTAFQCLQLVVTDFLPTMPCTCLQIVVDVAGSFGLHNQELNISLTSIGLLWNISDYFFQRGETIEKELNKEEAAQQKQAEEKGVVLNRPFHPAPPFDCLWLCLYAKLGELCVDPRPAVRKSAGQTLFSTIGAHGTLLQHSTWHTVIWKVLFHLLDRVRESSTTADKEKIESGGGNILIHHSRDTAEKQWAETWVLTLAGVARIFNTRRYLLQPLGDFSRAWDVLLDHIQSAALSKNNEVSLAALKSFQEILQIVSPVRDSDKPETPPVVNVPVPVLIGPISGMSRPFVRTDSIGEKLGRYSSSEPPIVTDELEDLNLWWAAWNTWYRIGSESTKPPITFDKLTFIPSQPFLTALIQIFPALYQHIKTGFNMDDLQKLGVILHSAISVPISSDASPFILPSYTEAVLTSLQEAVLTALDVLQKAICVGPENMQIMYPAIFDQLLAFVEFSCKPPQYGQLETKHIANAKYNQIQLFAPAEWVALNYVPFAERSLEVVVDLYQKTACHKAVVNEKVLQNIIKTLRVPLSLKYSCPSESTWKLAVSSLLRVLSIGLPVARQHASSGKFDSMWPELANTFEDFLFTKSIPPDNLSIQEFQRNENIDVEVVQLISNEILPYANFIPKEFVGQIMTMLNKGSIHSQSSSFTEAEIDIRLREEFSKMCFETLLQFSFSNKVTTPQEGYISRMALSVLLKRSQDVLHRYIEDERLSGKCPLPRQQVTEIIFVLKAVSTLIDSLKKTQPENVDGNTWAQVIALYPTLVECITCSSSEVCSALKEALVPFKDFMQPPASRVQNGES
Target,log2 fold change (IRAK-1-4 Inhibitor I),log2 fold change (ibrutinib),log2 fold change [1],log2 fold change (ralimetinib),log2 fold change [2],log2 fold change [3],log2 fold change [4],log2 fold change (pinometostat),log2 fold change [5],log2 fold change [6]
NMRAL1 (UniProt Q9HBL8),0.058,0.874 (active),0.467,-0.016,-0.121,0,-0.007,0,-0.257,0.281
OXSR1 (UniProt O95747),0.014,-0.022,-0.341 (active),0.045,-0.115,-0.111,-0.05,0.026,0.02,0.106
NUDT16 (UniProt Q96DE0),0.049,0.03,0.022,-0.039,0.005,0.066,-0.001,-0.001,0.017,0.004
MOV10 (UniProt Q9HCE1),-0.135,0.002,0.069,0.12,0.082,0.02,0.033,0.163,-0.052,-0.305
NEDD4L (UniProt Q96PU5),0.026,-0.002,-0.014,-0.293 (active),-0.01,-0.107,-0.059,0.027,-0.017,-0.084
MRPL50 (UniProt Q8N5N7),-0.036,0.052,0.036,0.315,-0.001,-0.014,-0.203,-0.01,0.04,0.16
NMT1 (UniProt P30419),0.023,0.028,0.017,0.017,-0.047,-0.053,0.008,0.037,0.009,-0.051
PAFAH1B2 (UniProt P68402),0.013,0.017,-0.016,0.038,-0.436 (active),0.012,-0.033,0.016,0.027,0.005
NOSIP (UniProt Q9Y314),-0.401,-0.032,-0.033,-0.065,-0.135,-0.106,-0.039,0.085,-0.143,0.186
MRPS33 (UniProt Q9Y291),-0.006,0.022,-0.004,-0.038,-0.069,-0.034,0.122,0.096,0.096,-0.158
NFE2 (UniProt Q16621),0.053,-0.039,0.016,-0.06,0.01,-0.119,0.184,-0.001,0.037,-0.285 (active)
MTHFD1 (UniProt P11586),0.01,-0.014,-0.068,-0.001,-0.082,-0.102,-0.005,-0.034,-0.023,0.073
MRPL46 (UniProt Q9H2W6),-0.069,-0.012,0.077,0.029,-0.008,-0.073,0.064,0.03,-0.004,-0.026
MITD1 (UniProt Q8WV92),-0.043,0.03,0,-0.002,-0.296,-0.77 (active),-0.002,0.082,-0.101,0.047
NQO1 (UniProt P15559),0.001,-0.053,0.044,0.001,-0.029,-0.035,-0.045,-0.02,-0.038,-0.01
NRF1 isoform 4 (UniProt Q16656),-0.014,-0.007,-0.059,0.024,0.082,-0.125,-0.025,-0.004,-0.037,-0.419 (active)
MTMR14 (UniProt Q8NCE2),0.027,-0.069,-0.015,0.004,0.028,-0.04,-0.004,-0.041,0.06,-0.029
OSTC (UniProt Q9NRP0),-0.002,-0.013,-0.022,0.004,-0.055,-0.377 (active),-0.046,-0.023,-0.031,0.119
NUP98 (UniProt P52948),-0.021,-0.048,-0.146,0.04,0,-0.071,0.041,0.03,-0.019,0.013
MLX (UniProt Q9UH92),-0.033,-0.058,-0.132,0.077,-0.163,-0.236,0.14,0.016,0.043,-0.008
NARS2 (UniProt Q96I59),0.044,0.03,0.034,-0.034,-0.121,-0.31 (active),-0.019,-0.019,-0.002,-0.006
NDUFB7 (UniProt P17568),0.012,0.008,0.007,0.079,-0.034,-0.002,-0.055,-0.017,0.014,0.004
NOL7 (UniProt Q9UMY1),-0.139,0.036,0.158,0.041,0.043,0.016,0.141,0.242,0.059,-0.485
NME1 isoform 2 (UniProt P15531),0.021,0.107,-0.007,-0.035,0.03,0.041,0.032,-0.017,-0.192,0.038
NEU1 (UniProt Q99519),-0.136,-0.069,-0.175,0.05,0.018,-0.379 (active),0.166,-0.021,0.049,-0.131
MON2 isoform 5 (UniProt Q7Z3U7),0.013,-0.036,-0.005,0.097,-0.076,-0.088,0.004,0.048,-0.022,0.055
MORC3 (UniProt Q14149),0.021,-0.047,0.023,-0.024,-0.122,-0.051,0.002,-0.026,-0.039,0.595 (active)
MRPS24 (UniProt Q96EL2),-0.048,0.009,-0.071,-0.086,-0.094,-0.159,0.051,0.002,-0.031,-0.227
NUP107 (UniProt P57740),-0.054,-0.152,-0.035,0.035,0.023,-0.005,0.089,0.165,0.062,-0.052
NMT2 (UniProt O60551),0.006,0.064,-0.031,-0.017,-0.022,-0.125,-0.019,0.053,0.037,0.01
